From PubChem BioAssay AID1159580 (chemical genetic matrix, 2015)
The whole screen tested about 5,500 compounds, of which about 2,000 (36%) were called active. Inconclusive results (about 18%) are left out. Cut-off read from the data, not from the text of the source: active = normalized growth mostly below about 0.91 (no sharp cut-off); inconclusive = no clear call, values can overlap the other calls; inactive = mostly above about 0.92. This is one part of the list.

Assay: chemical genetic growth profiling, strain panel (AID 1159580);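 note: tested at 20 µM; growth read once vehicle control cultures reached saturation at 30 °C; 1 = growth at the plate median or of vehicle wells; lower values mean less growth of the strain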
Conditions: growth OD
[1] = S. cerevisiae deletion strains, locus YDL101C, strain DUN1, hits give low values
[2] = S. cerevisiae deletion strains, locus YHR030C, strain SLT2, hits give low values

Measured: normalized growth

COc1ccc(Br)c(C(=O)/C(C#N)=C/c2cccs2)c1
active: S. cerevisiae deletion strains, locus YAR019C, strain CDC15, hits give low values 0.765 | [1] 0.676 | S. cerevisiae deletion strains, locus YDL132W, strain cdc53, hits give low values 0.871 | S. cerevisiae deletion strains, locus YDL214C, strain PRR2, hits give low values 0.221 | S. cerevisiae deletion strains, locus YDR054C, strain cdc34, hits give low values 0.696 | S. cerevisiae deletion strains, locus YDR477W, strain SNF1, hits give low values 0.197 | S. cerevisiae deletion strains, locus YER123W, strain YCK3, hits give low values 0.122 | S. cerevisiae deletion strains, locus YER133W, strain GLC7, hits give low values 0.187 | S. cerevisiae deletion strains, locus YFL009W, strain cdc4, hits give low values 0.861 | S. cerevisiae deletion strains, locus YFL029C, strain CAK1, hits give low values 0.724 | S. cerevisiae deletion strains, locus YFR019W, strain FAB1, hits give low values 0.149 | S. cerevisiae deletion strains, locus YGR040W, strain KSS1, hits give low values 0.229 | S. cerevisiae deletion strains, locus YGR052W, strain FMP48, hits give low values 0.205 | S. cerevisiae deletion strains, locus YGR092W, strain DBF2, hits give low values 0.178 | [2] 0.125 | S. cerevisiae deletion strains, locus YHR079C, strain IRE1, hits give low values 0.132 | S. cerevisiae deletion strains, locus YHR082C, strain KSP1, hits give low values 0.15 | S. cerevisiae deletion strains, locus YHR205W, strain SCH9, hits give low values 0.0479 | S. cerevisiae deletion strains, locus YJL095W, strain BCK1, hits give low values 0.146 | S. cerevisiae deletion strains, locus YJL157C, strain FAR1, hits give low values 0.181 | S. cerevisiae deletion strains, locus YJR066W, strain TOR1 (second series), hits give low values 0.252 | S. cerevisiae deletion strains, locus YJR066W, strain TOR1, hits give low values 0.146 | S. cerevisiae deletion strains, locus YKL048C, strain ELM1, hits give low values 0.234 | S. cerevisiae deletion strains, locus YKL067W, strain YNK1, hits give low values 0.262 | S. cerevisiae deletion strains, locus YKL101W, strain HSL1, hits give low values 0.307 | S. cerevisiae deletion strains, locus YKL193C, strain SDS22, hits give low values 0.787 | S. cerevisiae deletion strains, locus YKL203C, strain TOR2, hits give low values 0.2 | S. cerevisiae deletion strains, locus YLR113W, strain HOG1, hits give low values 0.23 | S. cerevisiae deletion strains, locus YLR133W, strain CKI1, hits give low values 0.224 | S. cerevisiae deletion strains, locus YLR403W, strain SFP1, hits give low values 0.081 | S. cerevisiae deletion strains, locus YML070W, strain DAK1, hits give low values 0.177 | S. cerevisiae deletion strains, locus YMR205C, strain PFK2 (second series), hits give low values 0.287 | S. cerevisiae deletion strains, locus YMR277W, strain FCP1, hits give low values 0.814 | S. cerevisiae deletion strains, locus YNL006W, strain LST8, hits give low values 0.875 | S. cerevisiae deletion strains, locus YNL020C, strain ARK1, hits give low values 0.22 | S. cerevisiae deletion strains, locus YNL161W, strain CBK1, hits give low values 0.836 | S. cerevisiae deletion strains, locus YNL183C, strain NPR1, hits give low values 0.151 | S. cerevisiae deletion strains, locus YNL222W, strain SSU72, hits give low values 0.861 | S. cerevisiae deletion strains, locus YNL307C, strain MCK1 (second series), hits give low values 0.169 | S. cerevisiae deletion strains, locus YOL078W, strain AVO1, hits give low values 0.722 | S. cerevisiae deletion strains, locus YOL136C, strain PFK27, hits give low values 0.139 | S. cerevisiae deletion strains, locus YOR061W, strain CKA2, hits give low values 0.344 | S. cerevisiae deletion strains, locus YOR119C, strain RIO1, hits give low values 0.249 | S. cerevisiae deletion strains, locus YOR231W, strain MKK1, hits give low values 0.187 | S. cerevisiae deletion strains, locus YPL031C, strain PHO85, hits give low values 0.179 | S. cerevisiae deletion strains, locus YPL153C, strain RAD53, hits give low values 0.198 | S. cerevisiae deletion strains, locus YPL204W, strain HRR25, hits give low values 0.189 | S. cerevisiae deletion strains, locus YPL256C, strain CLN2, hits give low values 0.16 | S. cerevisiae deletion strains, locus YPR106W, strain ISR1, hits give low values 0.886 | S. cerevisiae deletion strains, strain NNK1, hits give low values 0.676 | S. cerevisiae deletion strains, strain TSCII, hits give low values 0.736
inactive: S. cerevisiae deletion strains, locus YBL105C, strain PKC1, hits give low values 0.94 | S. cerevisiae deletion strains, locus YBR135W, strain CKS1, hits give low values 0.903 | S. cerevisiae deletion strains, locus YBR136W, strain MEC1, hits give low values 0.922 | S. cerevisiae deletion strains, locus YBR160W, strain CDC28, hits give low values 0.921 | S. cerevisiae deletion strains, locus YDL017W, strain CDC7, hits give low values 0.921 | S. cerevisiae deletion strains, locus YDL028C, strain MPS1, hits give low values 0.909 | S. cerevisiae deletion strains, locus YDL108W, strain KIN28, hits give low values 0.904 | S. cerevisiae deletion strains, locus YDR052C, strain DBF4, hits give low values 0.929 | S. cerevisiae deletion strains, locus YDR226W, strain ADK1, hits give low values 0.908 | S. cerevisiae deletion strains, locus YFR003C, strain YPI1, hits give low values 0.918 | S. cerevisiae deletion strains, locus YFR028C, strain CDC14, hits give low values 0.913 | S. cerevisiae deletion strains, locus YIL147C, strain SLN1, hits give low values 0.919 | S. cerevisiae deletion strains, locus YJL128C, strain PBS2, hits give low values 0.874 | S. cerevisiae deletion strains, locus YJR016C, strain ILV3, hits give low values 0.915 | S. cerevisiae deletion strains, locus YMR001C, strain CDC5, hits give low values 0.921 | S. cerevisiae deletion strains, locus YNL207W, strain RIO2, hits give low values 0.917 | S. cerevisiae deletion strains, locus YOR329C, strain SCD5, hits give low values 0.929 | S. cerevisiae deletion strains, locus YPL209C, strain IPL1, hits give low values 0.926 | S. cerevisiae deletion strains, locus YPR025C, strain CCL1, hits give low values 0.914 | S. cerevisiae deletion strains, locus YPR111W, strain DBF20, hits give low values 0.935

COc1ccc(OC)c(CNC(=O)Cc2cccs2)c1
inactive: S. cerevisiae deletion strains, locus YAL013W, strain DEP1, hits give low values 1.01 | S. cerevisiae deletion strains, locus YBR229C, strain ROT2, hits give low values 1.03 | S. cerevisiae deletion strains, locus YCL061C, strain MRC1, hits give low values 1.03 | [1] 1.05 | S. cerevisiae deletion strains, locus YDL134C, strain PPH21, hits give low values 0.997 | S. cerevisiae deletion strains, locus YDR150W, strain NUM1, hits give low values 0.993 | S. cerevisiae deletion strains, locus YEL061C, strain CIN8, hits give low values 0.995 | S. cerevisiae deletion strains, locus YGR078C, strain PAC10, hits give low values 1.04 | [2] 1.04 | S. cerevisiae deletion strains, locus YHR087W, strain rtc3, hits give low values 0.952 | S. cerevisiae deletion strains, locus YJR043C, strain POL32, hits give low values 1.03 | S. cerevisiae deletion strains, locus YJR075W, strain HOC1, hits give low values 0.998 | S. cerevisiae deletion strains, locus YLR039C, strain RIC1, hits give low values 1.04 | S. cerevisiae deletion strains, locus YLR058C, strain SHM2 (second series), hits give low values 0.988 | S. cerevisiae deletion strains, locus YLR085C, strain ARP6, hits give low values 0.994 | S. cerevisiae deletion strains, locus YLR262C, strain YPT6, hits give low values 1.01 | S. cerevisiae deletion strains, locus YML094W, strain GIM5, hits give low values 0.962 | S. cerevisiae deletion strains, locus YMR219W, strain ESC1, hits give low values 0.996 | S. cerevisiae deletion strains, locus YMR263W, strain SAP30, hits give low values 1.01 | S. cerevisiae deletion strains, locus YNL153C, strain GIM3, hits give low values 1.03 | S. cerevisiae deletion strains, locus YNL298W, strain CLA4 (second series), hits give low values 1 | S. cerevisiae deletion strains, locus YNL322C, strain KRE1, hits give low values 1 | S. cerevisiae deletion strains, locus YNR030W, strain Alg12, hits give low values 1 | S. cerevisiae deletion strains, locus YPL055C, strain LGE1, hits give low values 0.961 | S. cerevisiae deletion strains, locus YPL241C, strain CIN2, hits give low values 0.983 | S. cerevisiae deletion strains, locus YPR135W, strain CTF4, hits give low values 1.06 | S. cerevisiae strains, strain wild type, hits give low values 1.01
